High-throughput results from PubChem BioAssay.
Only some compounds are listed: those with a hit (about 0.61% of all), similar ones and a draw of the others.
Mtb hypoxia inh – Mtb hypoxia fluorescent reporter inhibition; M. tuberculosis hypoxia-regulated fluorescent reporter, fluorescence; fluorescence inhibition, % (concentration not given with the values); 0.1% of 300,000 active; in the data active = fluorescence inhibition mostly above about 23%, no sharp cut-off; inactive = mostly below about 17%
Mtb bLac sens – beta-lactam sensitization of Mtb H37Rv; M. tuberculosis H37Rv growth with meropenem, percent inhibition; AID 434955; 0.27% of 330,000 active; inhibition, % at 25 µM; call rule not given here;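 note: growth measured after seven days incubation then overnight dye step; 0% = bacteria only wells and 100% = bacteria with antibiotic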
Sa RN4220 lethal – S. aureus RN4220 growth inhibition; OD600, 16 h; inhibition, % (test concentration not listed); 0.33% of 330,000 active; in the data active = inhibition above about 85%;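 note: plate controls were untreated cells for no effect and reference antibiotic for full effect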
ugtP null kill – growth inhibition of S. aureus ugtP deletion strain. growth inhibition, % (concentration not given with the values). S. aureus RN4220 ugtP deletion, OD600 growth, 16 h. AID 1259309. 0.54% of 330,000 active; in the data active = growth inhibition above about 68%;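 note: plate controls were untreated wells for no effect and antibiotic for full effect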
* = called active by the depositor; ? = inconclusive; . = no result given.

SMILES	Mtb hypoxia inh	Mtb bLac sens	Sa RN4220 lethal	ugtP null kill
COCCNC(=S)NN=C(C)c1ccc(Cl)s1	23	.	3	4
CC1=NNC(=O)C1CCC(=O)NN=Cc1ccccc1 (configuration not stated)	-11	.	4	0
COc1ccccc1NC(=O)COC(=O)C=Cc1ccc2c(c1)OCO2	2	.	1	-4
COc1ccc(C=NNC(=O)c2ccccc2)cc1CN1CCN(c2ccc(F)cc2)CC1	.	.	8	1
CCCCCCCCCn1c2c(c(=N)c3c1CCC3)CCC2	24	100	100*	101*
CC(C)CC1CN=C(N(C)C)N1CCCCc1ccccc1 (configuration not stated)	10	.	1	-15
O=S(=O)(NC1CC(NS(=O)(=O)OCC(Cl)(Cl)Cl)C2CCCCC12)OCC(Cl)(Cl)Cl (configuration not stated)	5	-15	101*	95*
CN1C(=O)C2(C(C#N)=C(N)Oc3n[nH]c(-c4ccc(Cl)cc4)c32)c2ccccc21 (configuration not stated)	.	-1	98*	75
COc1ccc2oc(C(=O)OCC(=O)N3C(C)CCCC3C)c(C)c2c1 (configuration not stated)	5	?	1	1
Cc1cc2ncn(N=Cc3ccc([N+](=O)[O-])o3)c2cc1C	9	.	100*	101*
COc1cccc(C(=O)NC(=S)Nc2ccccc2N2CCCC2)c1	13	41	-3	91*
O=C(CCCOc1ccccc1)Nc1cccc(S(=O)(=O)N2CCOCC2)c1	-10	-2	2	1
COC(=O)C1=C(c2ccc(-c3ccccc3)c(F)c2)CC2CCC1N2C(=O)NCC1CC1 (configuration not stated)	-11	.	0	-8
CCN1C(=CC(=O)c2ccco2)Sc2ccccc21	.	.	17	-16
Cn1c(=O)c(C(=O)NNC(=O)c2ccc(Br)cc2)c(O)c2ccccc21	13	100	98*	100*
Cc1ccc(N(C(=O)Nc2ccccc2)C2=NCC(C)S2)cc1 (configuration not stated)	-2	-20	5	88*
O=C(NN=Cc1cccc([N+](=O)[O-])c1)C1CC(=O)N(c2ccc(Cl)cc2)C1 (configuration not stated)	4	.	2	1
S=C(NCc1ccc(Cl)cc1)Nc1ccc(Cl)cc1Cl	10	4	-8	-26
COc1ccc2nc(N3CCC(C)CC3)c(C#N)cc2c1	12	11	4	89*
COc1ccc(-c2c(-c3ccc(S(C)(=O)=O)cc3)sc3ccc(OC)cc23)cc1	.	-3	.	.
CSc1nc2cc(Oc3cccc(Cl)c3Cl)c(Cl)cc2[nH]1	-4	58	100*	97*
COc1ccc(-c2nnc(NC(=O)c3ccc([N+](=O)[O-])o3)o2)c(OC)c1	.	97	2	96*
CCOc1ccc2oc(C(=O)OCC(=O)NC3CCCCC3)c(C)c2c1	32*	19	-1	11
O=c1c2ccccc2nc(SCc2cccc(F)c2)n1-c1cccc(S(=O)(=O)N2CCCC2)c1	7	-3	97*	94*
Cc1cc(C)c2c(c1)cc(C)c1nnc(SCC(=O)N3CCCc4ccccc43)n12	13	-7	11	96*
SMILES	Mtb hypoxia inh	Mtb bLac sens	Sa RN4220 lethal	ugtP null kill
COc1cc(C#Cc2c(-c3cncn3C)n(C)c3ccc(-c4ccc(OC)c(OC)c4)cc23)cc(OC)c1	-5	100	8	29
COc1cc(C(=O)NN=CC2CC=CCC2)cc(OC)c1OC (configuration not stated)	-2	.	2	5
COC(=O)c1cc(=O)n2c(-c3ccccc3)csc2n1	.	-11	1	5
O=C(Cc1ccccc1)NN=Cc1cccnc1	12	.	2	3
O=C(O)CCN1C(=O)/C(=C\c2ccncc2)SC1=S	38*	40	8	14
CCCCCCCCCC(=O)NNC(=O)c1c(O)c2ccccc2n(CC)c1=O	4	1	97*	101*
O=C1CN(C(=O)COC(=O)c2ccc(Cl)cc2)c2ccccc2N1	-4	.	2	7
CC(C)=CCCC1(C)C=Cc2c(c(C)cc3c2[nH]c2cc(O)ccc23)O1 (configuration not stated)	.	-7	90	101*
C(=NNc1nc2ccccc2s1)c1cccs1	-5	.	-4	-19
COc1c(N2CCN[C@H](C)C2)c(F)cc2c(=O)c(C(=O)O)cn(C3CC3)c12	.	100	.	.
CCCCOc1ccc(CN=C(N)N)cc1Cl	7	-5	5	100*
COc1cc(C#Cc2c(-c3ccccc3)n(C)c3ccccc23)cc(OC)c1	.	9	.	.
CC(=O)OCC1=C(C(=O)O)N2C(=O)C(NC(=O)CCn3nc(C(F)(F)F)c(Br)c3C3CC3)C2SC1 (configuration not stated)	.	0	100*	100*
CCCCCC(=O)NC(=S)Nc1ccc(NC(=O)c2ccco2)cc1	.	89	2	88*
Cc1ccc(C=NNc2nnc(Cl)c3ccccc23)cc1	-10	.	-2	-14
Oc1c(C(c2ccc(Cl)cc2)N2CCCC2)cc(Cl)c2cccnc12 (configuration not stated)	3	98	100*	100*
O=C(c1ccc(Cl)cc1)C(CN1CCCC1)c1ccccc1 (configuration not stated)	14	100	67	87*
CN(Cc1c(F)cccc1Cl)C(=O)c1cc2ccccc2o1	-3	4	15	2
CCN1C(=S)NC(CCc2ccccc2)C(C(=O)OC)C1C (configuration not stated)	8	.	6	4
CCOc1ccc(/C=C2\SC(=S)N(NS(=O)(=O)c3ccc(C)cc3)C2=O)cc1OC	4	1	86*	85
c1ccc2c3c([nH]c2c1)-c1[nH]ncc1CC3	-6	49	-3	-20
Nc1c(Cl)cc(C2=NCCn3c2c2ccc([N+](=O)[O-])cc2[n+]3[O-])cc1Cl	45*	98	54	63
CC(=NN=C(N)N)c1ccc(C)c(C)c1	3	.	2	-5
CCCCCCCC#Cc1ccccc1C=NS(=O)c1ccc(C)cc1 (configuration not stated)	5	.	-2	99*
O=C(O)CCN1C(=O)/C(=C\c2ccc(-c3nc4ccccc4s3)o2)SC1=S	.	16	109*	101*
SMILES	Mtb hypoxia inh	Mtb bLac sens	Sa RN4220 lethal	ugtP null kill
CN1/C(=C\C(=O)Nc2ccc(F)cc2)C(C)(C)c2ccccc21	3	94	11	-13
CCN1/C(=C2\SC(=S)N(Cc3ccccc3)C2=O)Sc2ccccc21	-5	14	-3	-7
Cc1cc(O)c(C=NNc2ccc(Cl)cc2)c(=O)o1	.	.	-2	3
Nc1nc2ccccc2n1N=Cc1cccnc1	0	.	5	3
CC(C)CC1COCCS(=O)(=O)N1Cc1cccc(C(F)(F)F)c1 (configuration not stated)	19	.	10	5
CC1(C)SC2C(NC(=O)Cc3ccccc3)C(=O)N2C1C(=O)O (configuration not stated)	4	.	100*	99*
CCCC(CN1CCCC1CN1C(N)=NCC1Cc1ccccc1)N1CC(Cc2ccccc2)N(CCCC2CCCC2)C1=N (configuration not stated)	.	.	101*	101*
ON=Cc1cccc[n+]1CCCCCC[n+]1ccccc1C=NO	10	.	3	-1
CCOC(=O)c1cccc2c1-c1ccccc1C2=NO	1	.	-1	88*
CC(=NNc1nc(C)cc(-c2ccccc2)n1)c1ccc(F)cc1	1	.	2	-4
COc1ccc(-c2csc3ncnc(N4CCN(S(=O)(=O)c5ccc(C(C)=O)cc5)CC4)c23)cc1	-5	-13	7	0
COc1ccc(/C=N/Nc2cc(C)nc3c(C)cccc23)cc1	.	99	.	.
O=C(Nc1nnc(SCc2ccc(F)cc2)s1)c1cccnc1Cl	8	26	-6	5
